A short description of one test: PubChem AID 1714.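 Note: raw slope of fluorescence over initial fluorescence between 10 and 20 s after thallium.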 As to conditions: HEK293-KCC2 + bumetanide/ouabain, thallium flux FluoZin2; at 10 µM; stronger effect = higher value.
In test [1] the target is Solute carrier family 12 member 5 (Homo sapiens) (UniProt Q9H2X9). The experiment in a line: KCC2 modulators without ouabain present, confirmation, cell-based, HEK293 KCC2, thallium flux, FluoZin2, secondary assay 2 (AID 1715;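 active = thallium flux slope more than 3 SD above or below the plate's solvent-only control mean, mostly below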;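 note: raw slope with 0.1% DMSO as baseline and bumetanide as block control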). The settings on record: HEK293-KCC2, thallium flux FluoZin2 fluorescence; at 10 µM; actives lie on both sides; F/F0 rise rate, 10–20 s post-thallium.
Solute carrier family 12 member 5 (Homo sapiens), sequence (Q9H2X9 whole entry, looked up): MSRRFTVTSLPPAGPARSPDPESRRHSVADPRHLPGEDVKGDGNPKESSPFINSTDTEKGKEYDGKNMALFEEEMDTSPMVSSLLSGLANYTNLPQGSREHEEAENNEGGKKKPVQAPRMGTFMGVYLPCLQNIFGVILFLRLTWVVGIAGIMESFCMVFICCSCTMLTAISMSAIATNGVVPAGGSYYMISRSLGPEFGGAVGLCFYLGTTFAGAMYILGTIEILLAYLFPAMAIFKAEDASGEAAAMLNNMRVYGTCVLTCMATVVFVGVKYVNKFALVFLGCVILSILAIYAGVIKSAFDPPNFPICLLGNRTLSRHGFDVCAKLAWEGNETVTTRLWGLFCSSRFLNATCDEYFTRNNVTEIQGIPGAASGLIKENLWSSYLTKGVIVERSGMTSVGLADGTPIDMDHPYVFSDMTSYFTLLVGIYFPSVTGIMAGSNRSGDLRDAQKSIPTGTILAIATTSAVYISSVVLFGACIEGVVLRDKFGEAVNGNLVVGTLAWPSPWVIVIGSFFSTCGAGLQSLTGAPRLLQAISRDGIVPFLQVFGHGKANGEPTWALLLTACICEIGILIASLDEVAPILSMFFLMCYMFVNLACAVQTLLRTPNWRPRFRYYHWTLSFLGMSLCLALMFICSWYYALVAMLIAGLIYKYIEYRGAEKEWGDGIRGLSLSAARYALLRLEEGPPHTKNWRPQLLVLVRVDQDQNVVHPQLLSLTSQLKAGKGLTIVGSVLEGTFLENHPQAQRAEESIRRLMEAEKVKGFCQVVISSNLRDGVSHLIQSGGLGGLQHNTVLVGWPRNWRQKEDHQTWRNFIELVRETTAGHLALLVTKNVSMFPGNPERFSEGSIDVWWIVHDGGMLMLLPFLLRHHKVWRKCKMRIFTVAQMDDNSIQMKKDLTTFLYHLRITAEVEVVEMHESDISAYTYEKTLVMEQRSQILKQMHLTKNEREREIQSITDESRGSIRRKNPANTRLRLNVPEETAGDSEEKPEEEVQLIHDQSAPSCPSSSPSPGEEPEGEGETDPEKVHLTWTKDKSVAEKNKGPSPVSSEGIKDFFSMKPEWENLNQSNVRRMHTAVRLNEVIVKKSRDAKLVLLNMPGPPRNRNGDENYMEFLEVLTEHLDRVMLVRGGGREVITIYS

Test [2] has the same target. The experiment in a line: KCC2 inhibitors and activators, ouabain retest, confirmation, HEK-KCC2 cells (AID 1717;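 active = thallium flux slope beyond 3 SD from same-plate DMSO control mean in most replicates, usually higher, sometimes lower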;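 note: slope of initial-normalized fluorescence between seconds 10 and 20 after thallium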). The settings on record: HEK293-KCC2, thallium flux FluoZin2 fluorescence, at 10 µM, bidirectional: low = inhibitor, high = activator.
Test [3] can be described thus: native HEK Tl+ uptake effects, second counter-screen – HEK cells, counterscreen 2, counter-screen for KCC2 modulator project, confirmation (AID 1718;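 active = thallium flux slope above the same plate's solvent-control mean plus 3 SD in both duplicate wells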;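 note: run without ouabain in cells lacking the KCC2 cotransporter; slope of fluorescence scaled to its starting value between 10 and 20 s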). As to conditions: HEK293 parental, thallium flux FluoZin-2 fluorescence slope; at 10 µM. On the technique in general: Counterscreens check selectivity or assay interference.
For test [4], the target named is Solute carrier family 12 member 5 (Homo sapiens) (UniProt Q9H2X9). The test can be described thus: KCC2 modulators in sodium-free buffer, confirmation, cell-based, HEK293 KCC2, thallium flux, secondary assay (AID 1713;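 active = thallium flux slope above the same plate's solvent-only control mean plus 3 SD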). The settings on record: FluoZin2 fluorescence, at 10 µM, stronger effect = higher value.
A short description of test [5]: thallium flux modulation in parental HEK cells, confirmation, counter-screen for KCC2 modulator project, cell-based, counterscreen 1 (AID 1716). As to conditions: HEK293 parental cells, thallium flux FluoZin2, ouabain; at 10 µM; baseline-ratio fluorescence slope, 10–20 s after thallium.
A short description of test [6]: inhibitors of TNFa-induced NFkB p65 translocation, primary screen, imaging, HUVEC, MLSMR starter and 10KST1 sets (AID 438;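 active = inhibition above 20% together with a positive visual image hit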;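 note: compound added about 3h40 before a 20 min TNFalpha stimulation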;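 for inhibition: signal is the nuclear over cytoplasmic p65 intensity ratio per well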). The settings on record: HUVEC TNFa-induced p65 nuclear translocation; cell count: measured here: nuclei count (cytotoxicity indicator), at 2.08 µM; inhibition: at 2 µM, stronger effect = higher value, 0% TNFa-plus-vehicle, 100% no-TNFa wells.
Test [7] in a line: inhibitors of mutant huntingtin aggregation, primary screen, imaging, exon1htt(103Q)mCFP cells, high-content imaging (AID 483;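 active = visual image review flags a hit and inhibition of aggregation exceeds 20%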;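 note: compound exposure lasted 3 days before fixation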;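 for nuclei count: percent of the per-plate median nuclei count of sample wells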). The settings on record: exon1htt(103Q)mCFP cell line, aggregate imaging, at 2 µM; inhibition of aggregation: stronger effect = higher value; nuclei count: measured here: cell count, toxicity.
Test [8] can be described thus: inhibitors of E-selectin induction by TNFa, primary screen, imaging, HUVEC, immunofluorescence, MLSMR starter and 10KST1 sets (AID 487;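 active = visually confirmed hit in the image check and inhibition above 20%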;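 for inhibition: signal is fraction of cell area covered by stained E-selectin grains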;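 for nuclei count: 100% = median nuclei count of all wells on the same plate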). As to conditions: HUVEC TNFalpha-induced E-selectin immunofluorescence imaging, at 2 µM; inhibition: stronger effect = higher value; nuclei count: measured here: cell number, toxicity.
Test [9] is described as follows: DUSP6 inhibitors restoring Erk phosphorylation by chemical complementation, primary imaging in DUSP6-transfected HeLa (AID 609;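 active = compounds giving at least 50% inhibition in the cell-based MKP-3 phosphatase rescue imaging test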;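 for inhibition: phospho-Erk level distribution per well compared with pooled transfected vehicle control wells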). As to conditions: HeLa MKP-3 transfected, phospho-Erk imaging KS statistic, at 10 µM, cells stimulated with TPA for 15 min.
The target of test [10] is Dual specificity protein phosphatase 6 (Homo sapiens) (UniProt Q16828). The test is described as above. As to conditions: HeLa MKP-3 transfected, phospho-Erk imaging KS statistic; at 10 µM; stronger effect = higher value; cells stimulated with TPA for 15 min.
Dual specificity protein phosphatase 6 (Homo sapiens), sequence (Q16828 whole entry, looked up): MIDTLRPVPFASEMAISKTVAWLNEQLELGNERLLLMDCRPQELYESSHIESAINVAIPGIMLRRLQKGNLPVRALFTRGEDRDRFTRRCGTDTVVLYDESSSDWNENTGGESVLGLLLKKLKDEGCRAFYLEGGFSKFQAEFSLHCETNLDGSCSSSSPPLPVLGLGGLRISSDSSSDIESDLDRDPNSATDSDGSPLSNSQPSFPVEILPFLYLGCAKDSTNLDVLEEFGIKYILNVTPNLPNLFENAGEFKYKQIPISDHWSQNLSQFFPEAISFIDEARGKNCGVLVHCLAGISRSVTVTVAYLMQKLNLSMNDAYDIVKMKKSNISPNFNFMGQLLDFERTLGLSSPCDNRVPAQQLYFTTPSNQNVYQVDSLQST
Test [11] concerns the target Voltage-gated potassium channel subunit beta-2 (Rattus norvegicus) (UniProt P62483). The test can be described thus: KvBeta enzyme negative modulators, primary screen, biochemical, NADPH fluorescence (AID 622;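 active = fluorescence slope higher than the sample average by over 3 SD, cut at about -0.22 in these data, passing the limit was not always enough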;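 note: slope of raw intensity against log time taken from 70 to 1610 s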). As to conditions: recombinant KvBeta, 4-cyanobenzaldehyde reduction, at 10 µM, stronger effect = higher value.
Test [12] has the same target. The experiment in a line: KvBeta positive modulators, primary screen, biochemical, NADPH fluorescence (AID 623;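 active = NADPH fluorescence slope more negative than the mean of all samples by about 3 SD, 99.7% confidence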;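 note: fluorescence intensity change per second fitted from 20 to 320 s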). As to conditions: Recombinant KvBeta, NADPH fluorescence decrease slope, 10 min; at 10 µM; stronger effect = lower value.
Test [13] deals with Alpha-2C adrenergic receptor (Homo sapiens) (UniProt P18825). The experiment in a line: modulators of alpha2C/GIRK thallium flux, primary screen, cell-based, HEK293 alpha2C/GIRK1/2 (AID 624;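 active = fluorescence slope after compound addition differing from the mean of all screened samples at 99.7% confidence, in either direction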;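 note: slope of fluorescence ratio to pre-addition baseline per second over 15 to 24 s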). As to conditions: thallium flux BTC fluorescence, at 10 µM, actives lie on both sides.
Alpha-2C adrenergic receptor (Homo sapiens), sequence (P18825 whole entry, looked up): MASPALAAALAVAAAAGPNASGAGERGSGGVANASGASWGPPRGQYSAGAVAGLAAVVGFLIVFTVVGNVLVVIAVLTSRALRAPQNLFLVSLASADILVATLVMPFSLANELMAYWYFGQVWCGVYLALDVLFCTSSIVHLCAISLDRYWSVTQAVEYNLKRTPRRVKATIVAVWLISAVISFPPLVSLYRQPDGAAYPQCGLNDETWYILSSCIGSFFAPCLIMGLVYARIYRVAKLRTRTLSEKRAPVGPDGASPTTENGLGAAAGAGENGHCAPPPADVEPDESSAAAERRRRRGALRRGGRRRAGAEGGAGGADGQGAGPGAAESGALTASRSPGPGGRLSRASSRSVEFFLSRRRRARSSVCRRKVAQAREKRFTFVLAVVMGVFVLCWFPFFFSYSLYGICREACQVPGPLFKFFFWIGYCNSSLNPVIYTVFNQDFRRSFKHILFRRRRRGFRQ
Test [14] in a line: inhibitors of Chlamydomonas gravitaxis, primary screen, whole organism, Chlamydomonas reinhardtii, WT vs cilia-less mutant, absorbance, 96-well (AID 463189;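 active = inhibition at or above 50% relative to wild type and mutant plate controls; inactive = inhibition below 50%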;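 note: 0% = wild type cc124 cells in DMSO and 100% = ciliumless bld1 mutant cells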). As to conditions: OD600 absorbance, 2 days, at 10 µM, stronger effect = higher value.
A short description of test [15]: inhibitors of Sendai virus-induced IRF3 signaling, primary screen, TLR/RLR signaling modifier project, cell-based, Sendai virus stimulus, luciferase, 10K MLSCN set (AID 602276;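 active = inhibition at or above 50% at 10 µM; inactive = inhibition below 50%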;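 note: firefly luciferase from ISG56 promoter only with Renilla not read in this screen; 0% = Sendai virus plus DMSO and 100% = medium plus DMSO without virus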). As to conditions: HEK293 RL24 IRF3 luciferase reporter, at 10 µM, stronger effect = higher value.
Test [16] can be described thus: inhibitors of poly I:C-induced TLR3 signaling, primary screen, cell-based, poly I:C stimulus, luciferase, 10K MLSCN set (AID 602277;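 active = inhibition of the reporter signal at or above 50%; inactive = inhibition below 50%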). The settings on record: HEK293-TLR3 RL24 IRF3 luciferase reporter, at 10 µM, stronger effect = higher value. (Reporter assays use an easily measured gene product as a stand-in for the process of interest.)
Test [17] has as its target Muscarinic acetylcholine receptor M4 (Homo sapiens) (UniProt P08173). The experiment in a line: compounds altering M4/GIRK thallium flux, either direction, primary screen, M4 allosteric agonist project, cell-based, HEK293 M4/GIRK, BTC-AM (AID 625;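 active = fluorescence slope after compound addition differing from the mean of all tested samples at 99.7% confidence, mostly higher but some lower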;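 note: thallium influx through GIRK channels coupled to M4 in HEK293 cells with BTC-AM dye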). As to conditions: at 10 µM, actives lie on both sides.
Test [18] in a line: inhibitors of larval lipid processing in zebrafish, primary screen, whole organism, PED6 fluorescence, gall bladder and intestine (AID 686;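 active = a full or partial loss of lipid-probe fluorescence in the fish gall bladder, intestine or both, judged by eye; inactive = no fluorescence loss, or compound toxic to the fish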;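 note: larvae 5 to 7 days old with five fish per well; signal comes from phospholipase A2 cleavage of quenched PED6 carried via bile; overnight exposure to compound and PED6 before scoring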). As to conditions: Zebrafish larvae PED6 lipid processing, fluorescence scoring; screened at 20 µM (by protocol).
Where [19] appears, read: measured here: cell density z-score.
Setting [20] is: measured here: nuclear c-Myc green intensity z-score.
The mark [21] stands for this setting: measured here: nuclear pErk red intensity z-score, stronger effect = higher value.

This is one part of the list. Results filed as inconclusive are left out. Active and inactive are the calls of the source.

Voltage-gated potassium channel subunit beta-2 (Rattus norvegicus), sequence (P62483 whole entry, looked up): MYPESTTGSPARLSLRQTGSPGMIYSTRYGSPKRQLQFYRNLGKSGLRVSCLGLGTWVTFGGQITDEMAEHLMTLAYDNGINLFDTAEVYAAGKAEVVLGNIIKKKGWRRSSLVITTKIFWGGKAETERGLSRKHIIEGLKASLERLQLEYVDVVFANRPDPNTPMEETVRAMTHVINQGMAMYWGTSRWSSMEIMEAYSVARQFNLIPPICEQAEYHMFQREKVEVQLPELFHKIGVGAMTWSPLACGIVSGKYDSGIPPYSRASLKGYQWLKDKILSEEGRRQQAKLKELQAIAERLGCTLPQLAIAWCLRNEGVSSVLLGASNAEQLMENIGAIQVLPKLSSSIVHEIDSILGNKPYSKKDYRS
Muscarinic acetylcholine receptor M4 (Homo sapiens), sequence (P08173 whole entry, looked up): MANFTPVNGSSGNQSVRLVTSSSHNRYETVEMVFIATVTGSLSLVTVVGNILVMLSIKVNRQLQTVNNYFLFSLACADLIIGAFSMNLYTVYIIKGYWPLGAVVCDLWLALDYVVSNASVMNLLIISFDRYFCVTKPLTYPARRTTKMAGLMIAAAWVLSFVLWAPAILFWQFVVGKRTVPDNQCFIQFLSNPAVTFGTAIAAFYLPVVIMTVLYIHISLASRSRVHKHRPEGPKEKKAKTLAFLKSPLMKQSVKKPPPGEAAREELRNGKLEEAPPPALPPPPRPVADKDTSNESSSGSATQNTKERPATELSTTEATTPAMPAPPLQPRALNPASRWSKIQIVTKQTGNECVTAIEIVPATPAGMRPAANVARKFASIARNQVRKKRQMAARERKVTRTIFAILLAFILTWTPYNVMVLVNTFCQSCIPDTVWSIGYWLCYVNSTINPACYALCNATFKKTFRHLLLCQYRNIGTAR

Take `O=C(Nc1ccccc1F)C1C2C=CC3(O2)C1C(=O)N(c1cccnc1)C3C(=O)NC1CCCCC1` (configuration not stated): the results for the normalized thallium flux (in “PubChem AID 1714”; in test [1]) were 0.00547 (active) and 0.0222 (active), respectively. Further, in test [2], the raw Tl+ flux slope (below DMSO = inhibition, above = activation) was 0.0131 (active). Besides, the thallium flux slope in test [3] was 0.0108 (inactive).
In the case of `O=C(O)CS/C(=C\c1ccc(F)cc1)c1nc2ccccc2s1`, the normalised thallium flux (F/F0 slope) in test [4] is 0.0153 (inactive). The thallium flux rate (normalised fluorescence) in test [5] is 0.00592 (active). Besides, the raw Tl+ flux slope (below DMSO = inhibition, above = activation) in [2] is 0.011 (active).
As for `CC(C)(C)c1ccc(C(=O)NCC(=O)OCN2C(=O)c3ccccc3C2=O)cc1`, the normalized thallium flux in the test “PubChem AID 1714” is 0.00471 (inactive); in [1], 0.031 (inactive). Further, the thallium flux rate (normalised fluorescence) in test [5] is 0.00756 (inactive). Also, in [2], the raw Tl+ flux slope (below DMSO = inhibition, above = activation) was 0.0171 (inactive). In [3], the thallium flux slope was 0.0105 (inactive).
As to `COC(=O)CC1SC(=O)NC1=O` (configuration not stated), the cell count in test [6] turned out to be 552. Further, the inhibition – broadly, the change of the read-out against control, counted positive when it falls – in [6] is -6.8% (inactive); in test [8], -98.9% (inactive); in [10], 5.26% (inactive); in [14] it was 6.27% (inactive); in test [15], 1.46% (inactive); in test [16], 8.22% (inactive). Moreover, in test [7], the inhibition of aggregation is 26.4% (inactive). For the same compound, the nuclei count in [7] is 110%; in test [8] it was 124%. Also, the figures for the z-score in test [9] (setting [19]), in test [9] (setting [20]) and in test [9] (setting [21]) were -1.23, -0.523 and 0.399, respectively. Further, in [11], the fluorescence slope is -0.414 (inactive). For the same compound, the NADPH fluorescence slope in test [12] was -0.000171 (inactive). Besides, in [13], the slope was 0.00686 (inactive).
For `CCC(CC)NC(=O)CSc1nnc(-c2c[nH]c3ccccc23)o1`, the figures for the normalized thallium flux (in “PubChem AID 1714”; in test [1]) were 0.00461 (inactive) and 0.0248 (active), respectively. Moreover, in test [5], the thallium flux rate (normalised fluorescence) is 0.00757 (inactive). Further, the thallium flux slope in test [3] is 0.0106 (inactive).
With `c1ccc2[nH]c(-c3cscn3)nc2c1`, in test [6], the cell count turned out to be 587. Further, the inhibition in test [6] is 2.5% (inactive); in [8], -51.2% (inactive); in test [10], 1.38% (inactive); in test [14], 45% (inactive); in test [15], -40.2% (inactive); in [16], -133% (inactive). For the same compound, the inhibition of aggregation in [7] is -29.1% (inactive). In addition, the nuclei count in test [7] came out at 99.7%; in test [8], 111%. Besides, the z-score in [9] (setting [19]) is -1.12; in [9] (setting [20]), -0.0303; in test [9] (setting [21]), -0.292. Also, in [11], the fluorescence slope was -0.491 (inactive). Also, the NADPH fluorescence slope in test [12] is -6.5e-05 (inactive). The slope in test [13] is 0.00525 (inactive).
`Cc1[nH]n(-c2ccccc2)c(=O)c1N=Nc1ccccc1C(=O)N1CCCCC1`: the figures for the normalized thallium flux (in “PubChem AID 1714”; in test [1]) were 0.0338 (active) and 0.03 (inactive), respectively. For the same compound, in test [5], the thallium flux rate (normalised fluorescence) was 0.0142 (active). In test [2], the raw Tl+ flux slope (below DMSO = inhibition, above = activation) was 0.0253 (active).
As to `Cc1ccccc1-c1nc(CS(=O)(=O)CC(=O)N2CCc3ccccc3C2)c(C)o1`, in the test “PubChem AID 1714”, the normalized thallium flux is 0.00657 (inactive). Moreover, the thallium flux rate (normalised fluorescence) in [5] was 0.00685 (inactive). Also, the raw Tl+ flux slope (below DMSO = inhibition, above = activation) in test [2] was 0.0154 (active).
Turning to `CN1c2ccccc2-c2nc3ccccc3n2C1c1ccco1` (configuration not stated), the cell count in test [6] was 385. Further, the inhibition is -3.7% (inactive) in test [6], 1.9% (inactive) in test [8], 6.04% (inactive) in [10] and 3.48% (inactive) in [14]. Moreover, the nuclei count in [8] came out at 99.5%. Besides, the results for the z-score in [9] (setting [19]), in test [9] (setting [20]) and in test [9] (setting [21]) were 0.728, 0.674 and -0.101, respectively. In addition, the fluorescence slope was -0.315 (inactive) in [11] and 0.00492 (inactive) in test [17]. Moreover, the NADPH fluorescence slope in test [12] was 1.6e-05 (inactive). In addition, the outcome in [18] was inactive. In addition, in test [4], the normalised thallium flux (F/F0 slope) is 0.00855 (inactive). The normalized thallium flux in test [1] is 0.0321 (inactive). The thallium flux rate (normalised fluorescence) in [5] is 0.00467 (active). In addition, the thallium flux slope in test [3] was 0.0097 (inactive).
Turning to `CC[C@@H](C)[C@@H](C(=O)N1CCN(C(=O)OC(C)(C)C)CC1)n1cc(CCC(=O)O)nn1`, the normalised thallium flux (F/F0 slope) in test [4] is 0.0104 (inactive). The normalized thallium flux in test [1] is 0.0349 (inactive). Further, the thallium flux rate (normalised fluorescence) in [5] was 0.00923 (active). For the same compound, the raw Tl+ flux slope (below DMSO = inhibition, above = activation) in [2] is 0.0234 (inactive). Besides, the thallium flux slope in test [3] was 0.0111 (inactive).
